Compounds with a hit are over-represented: about 1.6% of the library has one in this group of screens.
KCNQ2 pot = enhances the rat KCNQ2 potassium channel; O88943; CHO-K1 KCNQ2, FluxOR thallium flux fluorescence; stronger effect = higher value; B-score at 10 µM; 310,000 compounds, 0.54% hits;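 active = fluorescence ratio B-score at least 3 SD of library B-scores, with initial fluorescence B-score within 3 of them, cut at about 5.3 in these data; same plate scores as AID 2156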;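 also: B-score of peak minus minimum over baseline fluorescence ratio after K+ and Tl+ stimulus; positive B-score means potentiation of KCNQ2 with more thallium influx and brighter signal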
KCNQ2 block = blocks the rat KCNQ2 potassium channel; O88943; CHO-K1 KCNQ2, FluxOR thallium flux, 20 min; stronger effect = lower value; B-score at 10 µM; 310,000 compounds, 1.1% hits;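 active = fluorescence ratio B-score at most minus 3 library SDs, with starting brightness B-score within 2 library SDs, cut at about -5.5 in these data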
KCNQ2 inh conf = confirmation of rat KCNQ2 potassium channel inhibitors; AID 493025; shares compounds with KCNQ2 block; activity change, negative = inhibition, % at 10 µM; 1,000 compounds, 57% hits; KCNQ2-expressing cells, thallium flux, inhibition; stronger effect = lower value;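 also: 0% = vehicle wells and values are ratio percent relative to vehicle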
KCNQ1 spec = human KCNQ1 activity in KCNQ2 inhibitor specificity screen | shares compounds with KCNQ2 block | KCNQ1-expressing cells, FluxOR thallium flux fluorescence; stronger effect = lower value | activity change, negative = inhibition, % at 10 µM | 1,000 compounds, 15% hits | AID 493026;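 active = activity change at least 3 SD of negative controls below their mean in both duplicate wells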;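 also: CHO cells stably transfected with KCNQ1 and depolarized by potassium stimulus; peak minus minimum fluorescence over baseline after thallium addition; 0% = vehicle negative control and -100% = blank without thallium stimulus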
Target sequence (P51787 whole entry, looked up): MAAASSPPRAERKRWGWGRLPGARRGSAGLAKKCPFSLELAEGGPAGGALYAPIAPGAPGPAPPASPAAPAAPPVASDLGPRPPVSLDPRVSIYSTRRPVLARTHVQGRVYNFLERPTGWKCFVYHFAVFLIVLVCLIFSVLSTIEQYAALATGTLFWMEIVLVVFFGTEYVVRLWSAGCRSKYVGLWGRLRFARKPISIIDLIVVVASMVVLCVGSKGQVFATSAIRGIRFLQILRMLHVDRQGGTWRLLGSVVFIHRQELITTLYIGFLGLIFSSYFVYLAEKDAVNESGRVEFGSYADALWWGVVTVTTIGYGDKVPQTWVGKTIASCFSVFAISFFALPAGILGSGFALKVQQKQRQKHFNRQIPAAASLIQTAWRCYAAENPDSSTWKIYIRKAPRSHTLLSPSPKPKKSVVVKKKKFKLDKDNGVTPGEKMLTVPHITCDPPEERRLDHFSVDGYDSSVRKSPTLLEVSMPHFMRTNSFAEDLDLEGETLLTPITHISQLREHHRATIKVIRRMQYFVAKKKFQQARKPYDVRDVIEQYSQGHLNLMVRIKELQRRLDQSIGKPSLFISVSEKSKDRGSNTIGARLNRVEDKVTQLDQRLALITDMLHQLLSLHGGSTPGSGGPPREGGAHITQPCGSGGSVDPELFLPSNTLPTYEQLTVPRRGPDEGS
CHO Tl ctr = KCNQ2 inhibitor counter-screen hit in parental CHO cells. 1,000 compounds, 14% hits. shares compounds with KCNQ2 block. activity change, % at 10 µM. AID 493029. thallium flux counter-screen; stronger effect = lower value;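 also: 0% = vehicle negative controls with stimulus buffer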
KCNQ2 inh confirm = confirmation of rat KCNQ2 potassium channel inhibitors; 550 compounds, 49% hits; KCNQ2-expressing cells, automated patch clamp current; AID 588531; calls only at 10 µM; shares compounds with KCNQ2 block
* = called active by the depositor; i = inactive; . = not tested or not shown; + = active, no number. Unless noted, no rule for the calls is given here.

SMILES | KCNQ2 pot | KCNQ2 block | KCNQ2 inh conf | KCNQ1 spec | CHO Tl ctr | others
CCOC(=O)c1c(NC(=S)Nc2ccc(F)cc2)sc2c1CCC2 | -7 | -7* | i | i | i
CSc1cccc(NC(=O)N2CCN(C)CC2)c1 | 0.01 | i | . | . | .
O=C(CSC(=S)N1CCOCC1)c1cc2ccccc2oc1=O | 0.56 | i | . | . | .
O=S(=O)(c1ccccc1)c1ncc(C(F)(F)F)cc1Cl | . | i | . | . | .
Cc1onc(-c2c(F)cccc2Cl)c1C(=O)c1ccc(F)cc1 | . | i | . | . | .
NC(=O)c1c(NC(=O)CN2CCN(S(=O)(=O)c3ccccc3)CC2)sc2c1CCC2 | 0.67 | i | . | . | .
Cn1cnc2cc(NC(=O)c3cccs3)ccc21 | . | i | . | . | .
CC1CC1C(=O)OCC(=O)Nc1ccc2[nH]c(=O)[nH]c2c1 (centres undefined) | . | i | . | . | .
COc1ccc(CN2CCC(Cc3ccccc3)CC2)cc1OC | 0.03 | i | . | . | .
COc1cccc(N/C(C)=C/C(=O)c2ccc(Br)cc2)c1 | -7.6 | -7.6* | -41%* | -47%* | -33%* | KCNQ2 inh confirm=i
CCCn1nnnc1NC(=O)COc1ccc(Br)cc1 | 1 | i | . | . | .
Cc1nc2ccccc2c(=O)n1/N=C/c1cn(-c2ccccc2)nc1-c1cccs1 | -9.1 | -9.1* | -36%* | i | i | KCNQ2 inh confirm=i
CCN(CC)S(=O)(=O)c1ccc(N2CCOCC2)c(NC(=O)CC(C)(C)C)c1 | . | i | . | . | .
Cc1ccc(NC(=O)C(OC(=O)c2cc(C)oc2C)c2ccccc2)cc1 (centres undefined) | . | i | . | . | .
COc1cc(OC)cc(C(=O)Nn2cc(C(=O)Nc3c(F)cccc3F)c3ccccc3c2=O)c1 | -6.9 | -6.9* | i | i | i
CCOc1ccccc1NC(=O)CSc1nc2ccccc2c(=O)n1CC1CCCO1 (centres undefined) | . | i | . | . | .
COc1ccc(Cl)cc1C(=O)NC(=S)Nc1ccccc1N1CCOCC1 | -12 | -12* | -28%* | i | i | KCNQ2 inh confirm=+
NC(=O)C1CCN(Cc2cccc(OCc3ccccc3)c2)CC1 | 0.01 | i | . | . | .
O=C(Nc1ncccn1)c1ccc(C(F)(F)F)cc1 | 1.4 | i | . | . | .
Cc1ccc(S(=O)(=O)N(C)c2c(C)ccc(S(=O)(=O)N3CCN(C)CC3)c2C)cc1 | . | i | . | . | .
O=C(CN(c1ccc(Cl)c(Cl)c1)S(=O)(=O)c1ccccc1)N1CCc2ccccc2C1 | -9.4 | -9.4* | -33%* | i | i | KCNQ2 inh confirm=+
CC(=O)CC(C)(C)NC(C)=S | 1.2 | i | . | . | .
CN1/C(=C\C(=O)Nc2ccc(Cl)cc2)C(C)(C)c2ccccc21 | -8.1 | -8.1* | -27%* | i | i | KCNQ2 inh confirm=i
CC(C)(C)c1ccc(C(=O)NC(=S)N2CCCC2)cc1 | 2.1 | i | . | . | .
CCn1c(C)c(C)c2cc(C(=O)N3CCN(c4ccccc4)CC3)ccc21 | -6.9 | -6.9* | i | i | i
SMILES | KCNQ2 pot | KCNQ2 block | KCNQ2 inh conf | KCNQ1 spec | CHO Tl ctr | others
Cc1nc2ccc(C(=O)N3CCN(Cc4ccccc4)CC3)cc2[nH]1 | . | i | . | . | .
Cc1ccc(CC(=O)N(Cc2ccccc2)c2ccccn2)cc1 | . | i | . | . | .
CC(=O)Nc1cccc(/C(C)=N/N2C(C)CCCC2C)c1 (centres undefined) | . | i | . | . | .
COc1ccc(C(=O)C(OC(=O)c2ccccc2)c2ccccc2)cc1 (centres undefined) | -7 | -7* | i | i | i
Cc1cc(-c2ccc(C(C)C)c(S(=O)(=O)N3CCC(C)CC3)c2)on1 | -8.4 | -8.4* | -16%* | i | i | KCNQ2 inh confirm=i
CCCCCc1c(C)[nH]c2nc3ccccc3n2c1=O | . | i | . | . | .
CC(=O)c1cccc(NC(=O)/C(=C/c2ccncc2)NC(=O)c2ccccc2)c1 | 0.46 | i | . | . | .
O=C(NCCn1cc(SCc2ccc(F)cc2)c2ccccc21)c1ccccc1F | -9.1 | -9.1* | i | i | i
O=[N+]([O-])c1ccc2oc(C(O)c3cccc(Cl)c3)cc2c1 (centres undefined) | . | i | . | . | .
CN1CCC(OC(=O)c2ccccc2)CC1 | 0.61 | i | . | . | .
Cc1noc(C)c1CSc1nc2sc(C)c(C)c2c(=O)n1-c1ccccc1 | . | i | . | . | .
O=C(CNCc1ccc(F)cc1)Nc1ccc(C(=O)N2CCCCC2)cc1 | 1 | i | . | . | .
COc1cc(C(=O)Nc2cccc(C)c2C)c(Br)c(OC)c1OC | -8 | -8* | -24%* | i | i | KCNQ2 inh confirm=+
COc1ccc(N(C)S(=O)(=O)c2ccc3c(c2)CCN3C(=O)C2CC2)c(OC)c1 | . | i | . | . | .
N#Cc1nc(Cc2ccccc2)oc1N1CCC(Cc2ccccc2)CC1 | . | i | . | . | .
CCc1ccc(S(=O)(=O)NCCc2csc(-c3ccccc3)n2)s1 | . | i | . | . | .
CC1(C)C(=O)Nc2ccccc2N1C(=O)COc1cccnc1[N+](=O)[O-] | . | i | . | . | .
COC(=O)NN1C(=O)C(c2ccccc2)=C(c2ccc(Cl)cc2)C1=O | -8.8 | -8.8* | i | i | i
COc1ccccc1N1CCN(C(=O)c2oc3cc(C)cc(C)c3c2C)CC1 | -8.2 | -8.2* | i | i | i
CC1CCN(c2nc3ccccc3nc2C(C#N)C(=O)OC2CCCCC2)CC1 (centres undefined) | . | i | . | . | .
O=C1ON=C(c2ccccc2)/C1=C\c1ccco1 | . | i | . | . | .
COc1ccc(C2CC(=O)c3c(O)cc(O)cc3O2)c(CC=C(C)C)c1OC (centres undefined) | -13 | -13* | -34%* | i | i | KCNQ2 inh confirm=+
O=C(COc1ccc(Br)cc1)NCCNC(=O)c1ccncc1 | 0.08 | i | . | . | .
Cn1c(-c2ccc3c(c2)OCO3)cnc1NCc1cccc(Cl)c1 | -9 | -9* | i | i | i
COc1ccc(S(=O)(=O)N2CC(=O)Nc3ccccc32)cc1 | . | i | . | . | .
NS(=O)(=O)OCc1ccc(C(F)(F)F)cc1 | 0.63 | i | . | . | .
Cc1sc(NC(=S)NC(=O)C(C)(C)C)c(C(N)=O)c1C | . | i | . | . | .
CC(C)(C)C(=O)N(Cc1ccc(Cl)cc1)c1cnccn1 | 1.4 | i | . | . | .
O=C(CSc1nnc(Cc2ccccc2)n1-c1cccc(Cl)c1)NNC(=O)Cc1ccccc1 | . | i | . | . | .
N#C/C(=C\c1cccnc1)C(=O)Nc1ccc(Cl)cc1 | . | i | . | . | .
